LYPLA2 inh – counter-screen for PME1 inhibitors: inhibitors of human LYPLA2; O95372; recombinant LYPLA2, FP-Rh probe fluorescence polarization; inhibition, % at 5.9 µM; 320,000 tested, 0.38% active; AID 2177;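 active means inhibition above the screen-wide mean plus 3 SD, limit set per campaign, cut at about 26% in these data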;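 further: 0% = LYPLA2 with DMSO and 100% = wells lacking LYPLA2 enzyme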
Fam108B counter – blocks mouse Fam108B hydrolase in RBBP9 counter-screen | recombinant Fam108B, FP-Rh probe fluorescence polarization | 300,000 tested, 0.33% active | inhibition, % at 9.51 µM;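 active means inhibition above the screen mean inhibition plus 3 SD, computed separately per campaign, cut at about 18% in these data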;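 further: inhibitors lower polarization as less probe binds the enzyme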
PME-1 primary – PME-1 (human) inhibition | 320,000 tested, 0.53% active | Q9Y570 | inhibition, % at 5.9 µM | recombinant PME-1, FP-Rh probe fluorescence polarization;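 active means inhibition above the campaign mean of all compounds plus 3 SD, cut at about 26% in these data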;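 further: competitive labeling of PME-1 active site by serine hydrolase directed probe; 0% = PME-1 with DMSO and 100% = wells lacking PME-1 enzyme; inhibitors block probe labeling so polarization falls and inhibition rises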
Target sequence (Q9Y570 whole entry, looked up): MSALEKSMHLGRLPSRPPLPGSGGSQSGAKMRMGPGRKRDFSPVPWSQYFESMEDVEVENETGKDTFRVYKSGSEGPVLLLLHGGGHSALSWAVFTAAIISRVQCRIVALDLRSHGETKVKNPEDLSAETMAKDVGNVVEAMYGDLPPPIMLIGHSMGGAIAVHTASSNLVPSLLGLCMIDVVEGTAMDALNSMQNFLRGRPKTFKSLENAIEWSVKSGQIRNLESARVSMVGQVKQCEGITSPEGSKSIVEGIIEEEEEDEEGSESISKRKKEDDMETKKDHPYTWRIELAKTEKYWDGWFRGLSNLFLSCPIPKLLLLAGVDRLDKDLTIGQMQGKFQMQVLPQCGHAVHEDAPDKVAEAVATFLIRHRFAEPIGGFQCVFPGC
PP5 primary – PP5 (human) phosphatase inhibition | AID 1987 | inhibition, % at 6.7 µM | 320,000 tested, 0.18% active | purified PP5c, OMFP substrate fluorescence;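 active means inhibition above the campaign's mean inhibition across all tested compounds plus 3 SD, cut at about 9.5% in these data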;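 further: 0% = DMSO only and 100% = 100 µM cantharidin control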
PP1 inh – blocks human PP1-alpha phosphatase, a PP5 counter-screen; purified PP1alpha, OMFP fluorescence; 320,000 tested, 0.9% active; P62136; inhibition, % at 6.7 µM;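 active means inhibition above the mean inhibition of all tested compounds plus 3 SD, computed separately for each screening campaign, cut at about 15% in these data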
LYPLA1 inh – blocks human lysophospholipase 1, a PME1 counter-screen. O75608. recombinant LYPLA1, FP-Rh probe fluorescence polarization. inhibition, % at 5.9 µM. 320,000 tested, 0.16% active. AID 2174;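 active means inhibition above the mean of all tested compounds plus 3 SD, set per campaign, cut at about 14% in these data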;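 further: inhibitors block serine hydrolase probe labeling of LYPLA1 so polarization falls; 0% = enzyme with DMSO and 100% = wells lacking LYPLA1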
Fam108b inh conf – Fam108b (mouse) hydrolase inhibition, confirmation assay; recombinant Fam108b, FP-Rh probe fluorescence polarization; inhibition, % at 9.51 µM; shares compounds with Fam108B counter; 930 tested, 44% active;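 active means inhibition above a limit from the primary screen, the mean over all compounds plus 3 SD, cut at about 19% in these data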;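 further: 0% = median of active Fam108b wells and 100% = catalytically dead S170A mutant; inhibitors free the probe so polarization falls as inhibition rises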
Fam108b ABPP HTS – inhibits mouse Fam108b in gel-based ABPP; recombinant Fam108b, fluorophosphonate probe; shares compounds with Fam108B counter; inhibition, % at 20 µM; 260 tested, 44% active; in the data active means inhibition above about 40%
PP5 conf – PP5 (human) inhibition, confirmation; shares compounds with PP5 primary; Purified PP5, fluorogenic phosphatase substrate, fluorescence; inhibition, % at 6.7 µM; 460 tested, 22% active; in the data active means inhibition above about 9.5%
PP1 counter 3x – counter-screen for PP5 inhibitors: human PP1 phosphatase inhibition | shares compounds with PP5 primary | PP1 enzyme, fluorescent phosphatase substrate | inhibition, % at 6.7 µM | 460 tested, 4% active; in the data active means inhibition above about 16%
LYPLA1 confirm – counter-screen for PME1 inhibitors: confirmation of human LYPLA1 inhibitors. shares compounds with LYPLA1 inh. recombinant LYPLA1, FP-Rh probe fluorescence polarization. inhibition, % at 5.9 µM. 480 tested, 69% active. AID 2233;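 active means mean inhibition across replicates above the hit cutoff set in the primary screen, cut at about 15% in these data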;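 further: loss of FP-Rh probe labeling of LYPLA1 seen as lower polarization; 0% = LYPLA1 with DMSO and 100% = wells lacking LYPLA1 enzyme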
The depositor's hits bear a star; . = no result given. Shown are actives, neighbours in structure and some others; about 1.8% of the full set was active somewhere.

SMILES	LYPLA2 inh	Fam108B counter	PME-1 primary	PP5 primary	PP1 inh	LYPLA1 inh	Fam108b inh conf	LYPLA1 confirm	others
Cc1ccc(S(=O)(=O)/N=C2\C=C(Nc3cccc(C(=O)O)c3)C(=O)c3ccccc32)c(C)c1	4	35*	23	9.8*	6	-4	49*	.	Fam108b ABPP HTS=15;PP5 conf=36*;PP1 counter 3x=9
COC(=O)c1c(Cl)c2n3ccccc3c(C)c(-c3ccccc3)c-2c1C(=O)OC	20	19*	16	5	2	16*	10	4
O=C(Nc1ccccc1N1CCOCC1)c1ccc(Cl)c(S(=O)(=O)N2CCCC2)c1	2	.	3	3	3	-1	.	.
Nc1ccc(O)cc1	9	64*	50*	11*	13	7	7	.	PP5 conf=5;PP1 counter 3x=-2
O=C1c2cccc3c(O)ccc(c23)C(=O)N1Cc1ccccc1	31*	28*	26	-30	-44	21*	28*	24*
CCc1nnc(NC(=O)C2Cc3ccccc3CN2S(=O)(=O)CC)s1 (stereo unspecified)	-3	-1	8	-1	-2	-1	.	.
COc1ccc(O)c(/C=N/NC(=S)Nc2cccc(S(=O)(=O)N(C)C)c2)c1	2	37*	53*	12*	2	-4	-8	.	PP5 conf=0;PP1 counter 3x=0
CCCOc1ccc(/C(CC)=N/NC(=O)C2(C)CC2(Br)Br)cc1 (stereo unspecified)	28*	41*	25	0	1	17*	3	3
O=C(NC1CC2CCC(C1)N2Cc1ccccc1)c1ccccc1Cl (stereo unspecified)	3	-3	-7	0	-5	0	.	.
CC1(NC(=O)CCNC(=O)c2ccc(C(C)(C)C)cc2)CCS(=O)(=O)C1 (stereo unspecified)	2	.	4	-1	-3	4	.	.
O=C(O)c1ccccc1-c1nc(-c2ccccc2)c(-c2ccccc2)[nH]1	-4	-3	-1	3	-1	-2	.	.
Cc1cc(C)c2oc(C(=O)N3CCN(C)CC3)cc(=O)c2c1	0	-3	1	2	-4	8	.	.
Cc1ccc(NCc2ccc(O)c3ncccc23)cc1	4	-1	2	5	4	-1	.	.
COc1ccc(Nc2sc(C(=O)Nc3cccc(Cl)c3)c(N)c2C(=O)Nc2ccccc2OC)cc1	1	51*	30*	12*	9	-12	6	.	PP5 conf=1;PP1 counter 3x=6
COc1cccc(N=C2NC(=O)/C(=C/c3cc([N+](=O)[O-])ccc3O)S2)c1	-1	19*	-7	-1	8	17*	15	41*
Cc1ccc(S(=O)(=O)/N=C2/C=C(Sc3ncn[nH]3)C(=O)c3ccccc32)c(C)c1	31*	60*	36*	13*	3	1	34*	.	PP5 conf=36*;PP1 counter 3x=15
Cc1ccc(NC(=O)COc2ccccc2C(=O)NCc2ccccc2)cc1	-3	.	-6	7	8	-7	.	.
CC1=CN2C(=N)/C(=C/c3ccc([N+](=O)[O-])o3)C(=O)N=C2S1	23	19*	33*	-1	7	17*	2	-3
Cc1ccc(O)c(NC(=O)c2cc(C)no2)c1	-5	-4	-1	2	-6	1	.	.
O=C1Cc2ccccc2C(=O)N1c1cccc(Cl)c1	-4	7	-5	3	4	1	.	.
O=C1NC(=Nc2ccccc2Cl)S/C1=C\c1cc([N+](=O)[O-])ccc1O	4	33*	-19	3	7	27*	42*	31*	Fam108b ABPP HTS=30
